Bioassay records as filed in PubChem BioAssay.
This is a sample that favours compounds with a hit; in the whole collection about 3% have one here.
RE007 growth inh – less growth of the S. pombe RE007 Vpr strain | S. pombe RE007 Vpr strain, BacTiter-Glo ATP luminescence, 24 h | Potency, µM (doses to about 92.2 µM), for the others: at the highest dose activity change, negative = less growth, actives largely listed as inhibitors | actives 0.21% (n = 360,000); active = well fitted falling curve with a large enough effect; inconclusive = small, poorly fitted or top-dose-only effect; inactive = no such curve, though single readings can be large or run the other way; also: nearly all actives have a fitted effect of over 50% in size
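Fission yeast strain RE007, carrying one chromosomally integrated HIV-1 vpr copy, was seeded at OD 0.01 in PMG+AL medium with 23 nL pinned compound. After 24 h at 30 °C and 99% humidity, viability was read by BacTiter-Glo luminescence.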
TbPYK inhibitor – blocks Trypanosoma brucei pyruvate kinase; Q57TT1; TbPYK enzyme, Kinase-Glo Plus ATP luminescence, 45 min; Potency, µM (top dose mostly 76.8 µM), for inactives: at the top dose activity, negative = inhibition, most hits filed as inhibitors; actives 0.12% (n = 410,000); also: nearly all actives have a fitted effect of over 50% in size
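ADP (130 uM final) triggers the TbPYK reaction after compound addition; incubation is 45 min at room temperature. Kinase-Glo Plus is then added and luminescence imaged. Normalized data are fitted to concentration-effect curves.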
LmPK inh – LmPK (Leishmania mexicana) enzyme inhibition; purified LmPK, Kinase-Glo ATP luminescence, 1 h; actives 0.37% (n = 290,000); Potency, µM (highest dose often 57.5 µM), without a hit: at the top dose activity change, negative = inhibition, actives largely listed as inhibitors; Q27686; AID 1721
Target sequence (Q27686 whole entry, looked up): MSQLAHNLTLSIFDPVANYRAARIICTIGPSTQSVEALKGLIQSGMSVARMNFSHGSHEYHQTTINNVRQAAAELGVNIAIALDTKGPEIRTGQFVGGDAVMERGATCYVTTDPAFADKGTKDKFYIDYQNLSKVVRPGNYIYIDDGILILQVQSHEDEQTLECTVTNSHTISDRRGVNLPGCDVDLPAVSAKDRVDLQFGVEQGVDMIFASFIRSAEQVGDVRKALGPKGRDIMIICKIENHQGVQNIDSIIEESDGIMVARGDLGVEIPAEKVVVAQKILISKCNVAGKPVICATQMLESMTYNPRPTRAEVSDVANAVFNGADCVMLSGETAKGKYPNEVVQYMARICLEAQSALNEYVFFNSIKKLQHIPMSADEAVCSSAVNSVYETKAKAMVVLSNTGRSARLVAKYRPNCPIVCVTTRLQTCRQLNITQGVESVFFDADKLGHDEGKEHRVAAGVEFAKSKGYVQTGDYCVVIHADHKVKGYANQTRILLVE
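ATP generated from ADP (0.1 mM) and PEP (0.5 mM) by 0.1 nM LmPK over 1 h at room temperature (pH 7.2 imidazole buffer) was detected by coupled luciferase luminescence. Values were normalized to uninhibited and no-enzyme wells.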
Sm TGR inh – inhibitors of Schistosoma mansoni thioredoxin glutathione reductase; Potency, µM (top dose mostly 114 µM), for inactives: top-dose activity change, negative = inhibition, actives largely listed as inhibitors; purified TGR, DTNB reduction, TNB absorbance 405 nm; actives 3% (n = 360,000); also: nearly all actives have a fitted effect of over 60% in size
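First, TGR (20 nM dispensed) and NADPH were mixed with compound. Second, a 15 min room-temperature incubation followed. Third, further NADPH and then DTNB were added to start the reaction. Finally, TNB absorbance was monitored kinetically.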
* hit, by the source's call; ? = inconclusive; . = not tested or not shown; [ ] = dose if it differs, or a comment. Unless noted, calls follow the shape of the dose curve; as a rule, active = well fitted curve in the direction sought with a large enough effect; inconclusive = small, poorly fitted or top-dose-only effect, or another doubt; inactive = no such curve, though single readings can be large; an effect the other way counts as inactive or inconclusive. % is scaled to controls: 0 for no effect and ±100 for the full control effect; potency is read from the fitted curve at half-maximal effect.

SMILES	RE007 growth inh	TbPYK inhibitor	LmPK inh	Sm TGR inh
NC(=O)C1=C[C@H](c2ccc3c(c2)OCO3)C[C@H](OCc2ccc(CO)cc2)O1	12%	0%	2%	56µM*
COc1ccc(-c2nc(CS(=O)CC(=O)NC3CCCc4ccccc43)c(C)o2)cc1OC (stereo not drawn)	-2%	-2%	8%	20µM*
O=C(O)C1=C[C@@H](c2ccccc2)C[C@@H](OCc2ccc(CO)cc2)O1	10%	-10%	-1%	?
Cn1cnc([N+](=O)[O-])c1Oc1cccc(O)c1	-16%	-3%	-6%	32µM*
O=C(O)C1(O)C[C@@H](O)C(O)[C@H](O)C1 (stereo partly drawn)	-19%	-13%	.	.
COc1ccc(C(C)=O)cc1COC(=O)CCNS(=O)(=O)c1ccc(C)cc1	0%	-1%	.	5.6µM*
COc1ccc(N2C(=O)CC(n3c(CCCCO)nc4ccccc43)C2=O)cc1 (stereo not drawn)	?	-8%	0%	8.9µM*
Fc1ccc(Br)cc1C1C=C(c2ccc(Br)s2)Nc2ncnn21 (stereo not drawn)	-16%	1%	-1%	1.3µM*
CCOc1ccccc1NC(=O)N1CCC(NC(=O)c2cccc(C)c2)CC1	10%	-2%	-4%	25µM*
N/C(=N\OC(=O)c1cccc(Br)c1)c1ccc(Br)cc1	4%	2%	0%	6%
O=C(Nc1cccc(S(=O)(=O)N2CCOCC2)c1)C1CCN(S(=O)(=O)c2ccccc2)CC1	12%	-4%	.	-3%
COc1ccc(C(=O)N2CCC3(CCN(C)CC3)CC2)cc1	.	0%	.	.
COc1cccc(-c2cn3nc4c(nc3n2)CCCC4)c1	?	?	11µM*	?
CSc1ncc(/C=C2/C(=O)NC(=O)N(c3ccc(Cl)cc3)C2=O)cn1	-15%	-13%	3%	5.6µM*
CN1CCN(Cc2c(O)ccc3c(-c4ccccc4)cc(=O)oc23)CC1	-17%	1%	-2%	32µM*
Cc1ccc(COc2ccsc2-c2n[nH]c(=S)n2C)cc1	0%[3.69 µM]	.	-19%	-11%
CCOc1ccc(NC(=O)CN(C)C(=O)Cc2ccc3c(c2)OCCO3)cc1OCC	-11%	0%	.	.
COc1ccc(CCNC2CC(=O)N(CCc3ccccc3)C2=O)cc1OC (stereo not drawn)	-3%	2%	3%	0%
COc1ccccc1N1CCN(C(=O)CCS(=O)(=O)c2cc(Br)cc3c2N(C(=O)C2CC2)CC3)CC1	.	0%	.	-9%
Cc1ccc(NC(=O)c2ccc(NC(=O)N3CCSc4ncccc43)cc2)cc1Cl	.	-5%[15.4 µM]	.	-12%
C#CCSc1nsc(SCC#C)c1C#N	4%	-22%	3%	35µM*
O=C(O)COCC(=O)N1CCCN(c2ccc(C(F)(F)F)cn2)CC1	6%	-16%	9%	40µM*
O=C(CSc1nnc(-c2ccncc2)n1Cc1ccco1)Nc1cccc(O)c1	-11%	1%	-1%	-10%
CCN(CC(=O)Nc1ccc(NC(C)=O)cc1)Cc1c(O)ccc2cc(Br)ccc12	-9%	-1%	8%	0.79µM*
O=C(O)c1ccc(N/N=C/c2ccc3c(c2)OCO3)cc1	?	?	10µM*	0%
SMILES	RE007 growth inh	TbPYK inhibitor	LmPK inh	Sm TGR inh
Cc1cccc2cc(C(c3nnnn3Cc3ccc4c(c3)OCO4)N3CCCC3)c(=O)[nH]c12 (stereo not drawn)	-21%	-12%	7%	11µM*
CC(=O)c1ccc(N2CCN(C(=O)C3CCN(S(=O)(=O)c4cccc5nonc45)CC3)CC2)cc1	.	1%	.	6%
O=C(CCl)c1ccc(Cc2ncc(C(F)(F)F)cc2Cl)s1	5%	-4%	0%	8.9µM*
Cc1ccc2c(n1)sc1c(=O)n(-c3cccc(C(F)(F)F)c3)nnc12	.	0%	.	-8%
C[C@H]1CN=C2N(CCNC(=O)CCC3CCCCC3)[C@H](Cc3ccc(O)cc3)CN21	-15%	-13%	0%	-27%
COC(=O)C1=C(C)N(c2ccc(OC)cc2)C(=O)/C1=C\c1cccs1	5%	-1%	3%	-11%
COc1ccc(Br)cc1CNCc1c(C(=O)O)c(C)n(Cc2ccccc2C)c1C	.	-3%	.	-11%
O=C(Nc1ccccc1)N1CCC2(CC1)CCN(C(=O)c1csnn1)CC2	.	0%	.	.
Cc1ccccc1CCNC(=O)c1ccc(NC(=O)N2CC(C)Sc3ccccc32)cc1 (stereo not drawn)	.	-5%	.	1%
COc1cccc(/C=N/NC(=S)Nc2cccc(S(=O)(=O)N(C)C)c2)c1	-6%	-14%	6%	9%
CN(C)S(=O)(=O)c1ccc(C(=O)NCc2ccco2)cc1	14%	0%	1%	-7%
CC(=O)Nc1ccc(-c2cc(NC(C)=O)n(-c3ccccc3)n2)cc1	10%	0%	-1%	-5%
Cc1ccccc1CNC(=O)C1CCC(=O)N(C2CCCCCC2)C1 (stereo not drawn)	5%	-8%	-2%	-6%
CC(=O)c1ccc(N2C(=O)C3C4C=CC(CC4)C3C2=O)cc1 (stereo not drawn)	-3%	8%	4%	12%
CC(C)C(=O)N1CCC1(C)C(=O)Nc1cccc(Oc2ccccc2)c1 (stereo not drawn)	4%[18.4 µM]	9%	.	.
COc1cccc(CNc2nc(NC(C)C)nc3ccsc23)c1	2%	5%	.	.
CN(C)c1ccc(CNC(=O)c2ccc3c(c2)N(C)C(=O)C2CCCCN32)cc1 (stereo not drawn)	.	-13%	.	-2%
CCOc1ccc(NC(=O)c2nc(S(=O)(=O)Cc3ccccc3F)ncc2Cl)cc1	.	-8%	.	7.1µM*
CN(C)c1ccc(C(c2nnnn2CCOC(=O)Nc2ccc(Cl)cc2)N2CCOCC2)cc1 (stereo not drawn)	1%	-11%	6%	25µM*
CCC(C)c1ccccc1N1CC(C(=O)Nc2cccc(S(=O)(=O)N3CCOCC3)c2)CC1=O (stereo not drawn)	-13%	-2%	-5%	-23%
O=C(c1ccc2c(c1)N(Cc1ccc(F)cc1)C(=O)c1ccccc1S2(=O)=O)N1CCCCCC1	.	8%	.	-13%
Cc1cc2oc(=O)cc(C)c2cc1NC(=O)CCl	33%	-13%	-1%	13µM*
Cn1c(Cc2ccccc2)nnc1SCC(=O)NC1CCCCC1	1%	-6%	-1%	-18%
Cc1cc(SCC(=O)NC(=O)NCc2ccco2)nc2ccccc12	17%	-14%	3%	40µM*
CSc1nc(NCCOCCO)c2sc3nc(-c4ccco4)c4c(c3c2n1)CCC4	1%	3%	-1%	3.2µM*
Cc1ccc(-n2c(CCC(=O)O)ccc2-c2cccs2)cc1C	-24%	?	-1%	10µM*
O=c1c2ccccc2cnn1CCOc1ccccc1	-25%	?	13µM*	-16%
